Source: PubChem BioAssay
Active and inactive are the calls of the source.

Legend:
[1] = small molecules captured by biotinylated probe aFSTL3 – biochemical, small-molecule microarray, fluorescence 635/667, stem cell growth factor project, primary screen (AID 1064); settings: higher = more signal;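 further: measures binding of the biotinylated anti-FSTL3 antibody to printed compounds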
[2] = binders from COS7 lysate, DM2A8 probe, primary screen, torsin A project, cell lysate, small-molecule microarray, fluorescence 635/667 (AID 1065); settings: higher = more signal, COS7 lysate expressing mutant human TOR1A
[3] = small molecules captured by biotinylated probe aFGF2 – biochemical, small-molecule microarray, fluorescence 635/667, stem cell growth factor project, primary screen (AID 1067); settings: higher = more signal;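 further: measures binding of biotinylated aFGF2 protein to printed compounds on slides; z-score merges feature fluorescence and signal-to-noise across triplicate slides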
[4] = small molecules captured by biotinylated probe aFGF10 – biochemical, small-molecule microarray, fluorescence 635/667, stem cell growth factor project, primary screen (AID 1071); settings: higher = more signal;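 further: score merges 667 nm spot intensity and signal to noise from triplicate slides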
[5] = biological target: Neurogenic locus notch homolog protein 2 (Homo sapiens) (UniProt Q04721); assay: small molecules binding Notch2 protein – biochemical, small-molecule microarray, 635 nm fluorescence, stem cell growth factors, primary screen (AID 1073); settings: higher = more signal
Neurogenic locus notch homolog protein 2 (Homo sapiens), sequence (Q04721 whole entry, looked up, canonical isoform): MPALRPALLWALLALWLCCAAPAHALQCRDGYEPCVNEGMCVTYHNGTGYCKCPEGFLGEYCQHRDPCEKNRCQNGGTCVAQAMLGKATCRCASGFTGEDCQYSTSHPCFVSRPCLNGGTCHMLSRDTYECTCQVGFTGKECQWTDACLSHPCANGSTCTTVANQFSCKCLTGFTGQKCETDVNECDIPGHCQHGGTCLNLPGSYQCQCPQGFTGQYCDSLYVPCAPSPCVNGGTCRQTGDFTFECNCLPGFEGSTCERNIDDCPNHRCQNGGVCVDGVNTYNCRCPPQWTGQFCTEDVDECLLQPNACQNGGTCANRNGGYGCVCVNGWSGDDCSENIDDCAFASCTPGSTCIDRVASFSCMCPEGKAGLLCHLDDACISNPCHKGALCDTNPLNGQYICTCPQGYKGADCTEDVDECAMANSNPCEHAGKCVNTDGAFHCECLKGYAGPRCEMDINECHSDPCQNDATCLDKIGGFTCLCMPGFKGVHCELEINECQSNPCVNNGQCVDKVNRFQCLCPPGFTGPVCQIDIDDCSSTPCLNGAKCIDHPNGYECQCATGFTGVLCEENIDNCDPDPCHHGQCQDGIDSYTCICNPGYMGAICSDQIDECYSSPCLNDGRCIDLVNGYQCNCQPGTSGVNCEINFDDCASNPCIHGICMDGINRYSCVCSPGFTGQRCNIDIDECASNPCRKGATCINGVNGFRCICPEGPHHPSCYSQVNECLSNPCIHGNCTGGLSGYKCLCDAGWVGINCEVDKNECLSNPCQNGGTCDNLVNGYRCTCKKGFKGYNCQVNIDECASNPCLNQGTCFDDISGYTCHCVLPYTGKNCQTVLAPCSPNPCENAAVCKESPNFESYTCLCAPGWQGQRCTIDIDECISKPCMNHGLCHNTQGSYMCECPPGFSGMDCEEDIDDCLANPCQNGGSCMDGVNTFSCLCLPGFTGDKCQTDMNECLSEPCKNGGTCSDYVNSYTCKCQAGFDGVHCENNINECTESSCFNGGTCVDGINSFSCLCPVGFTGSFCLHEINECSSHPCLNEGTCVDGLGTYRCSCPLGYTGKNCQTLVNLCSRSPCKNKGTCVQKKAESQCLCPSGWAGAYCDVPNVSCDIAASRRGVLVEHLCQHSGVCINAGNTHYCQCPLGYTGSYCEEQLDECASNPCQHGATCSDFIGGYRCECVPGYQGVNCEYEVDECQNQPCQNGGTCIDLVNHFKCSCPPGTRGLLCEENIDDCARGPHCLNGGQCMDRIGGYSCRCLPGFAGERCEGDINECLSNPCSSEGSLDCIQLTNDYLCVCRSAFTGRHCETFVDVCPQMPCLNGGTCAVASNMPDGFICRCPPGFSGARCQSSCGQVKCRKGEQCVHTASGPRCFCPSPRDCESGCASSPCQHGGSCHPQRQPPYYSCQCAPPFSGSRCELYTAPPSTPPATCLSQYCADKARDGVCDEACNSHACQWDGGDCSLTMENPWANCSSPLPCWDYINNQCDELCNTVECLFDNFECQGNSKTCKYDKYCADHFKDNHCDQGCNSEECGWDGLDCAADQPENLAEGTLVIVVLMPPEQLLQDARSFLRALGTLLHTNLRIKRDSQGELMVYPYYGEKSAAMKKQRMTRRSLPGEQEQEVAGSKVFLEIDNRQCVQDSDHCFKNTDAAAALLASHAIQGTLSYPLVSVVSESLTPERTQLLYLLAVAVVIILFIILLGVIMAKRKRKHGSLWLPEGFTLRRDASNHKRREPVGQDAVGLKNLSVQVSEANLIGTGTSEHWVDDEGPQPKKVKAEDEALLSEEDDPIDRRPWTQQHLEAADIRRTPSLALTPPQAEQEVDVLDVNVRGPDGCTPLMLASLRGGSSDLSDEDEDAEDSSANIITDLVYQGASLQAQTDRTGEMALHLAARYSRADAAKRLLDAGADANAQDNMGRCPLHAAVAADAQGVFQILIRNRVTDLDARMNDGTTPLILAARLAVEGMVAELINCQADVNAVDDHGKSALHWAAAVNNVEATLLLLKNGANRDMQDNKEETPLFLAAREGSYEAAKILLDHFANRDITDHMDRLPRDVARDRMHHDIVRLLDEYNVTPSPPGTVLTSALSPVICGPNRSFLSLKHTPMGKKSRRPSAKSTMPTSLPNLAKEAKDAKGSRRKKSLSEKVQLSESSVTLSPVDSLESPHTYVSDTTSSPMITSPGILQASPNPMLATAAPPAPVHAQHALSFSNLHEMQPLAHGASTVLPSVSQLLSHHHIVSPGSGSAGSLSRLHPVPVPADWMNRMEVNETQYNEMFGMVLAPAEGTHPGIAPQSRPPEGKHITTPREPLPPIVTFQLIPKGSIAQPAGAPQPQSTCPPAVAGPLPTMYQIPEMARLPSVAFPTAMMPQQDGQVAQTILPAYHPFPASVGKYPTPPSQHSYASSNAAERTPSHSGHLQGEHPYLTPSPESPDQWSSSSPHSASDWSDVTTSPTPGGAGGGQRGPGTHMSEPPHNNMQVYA

[6] = biological target: Pro-neuregulin-1, membrane-bound isoform (Homo sapiens) (UniProt Q02297); assay: small molecules binding neuregulin-1 protein – biochemical, small-molecule microarray, fluorescence 635/667, psychiatric disease protein project, primary screen (AID 1075); settings: NRG1 binding, 635 nm fluorescence, higher = more signal;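 further: score combines 667 nm spot fluorescence with signal to noise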
Pro-neuregulin-1, membrane-bound isoform (Homo sapiens), sequence (Q02297 whole entry, looked up, the tested form may be a part, canonical isoform): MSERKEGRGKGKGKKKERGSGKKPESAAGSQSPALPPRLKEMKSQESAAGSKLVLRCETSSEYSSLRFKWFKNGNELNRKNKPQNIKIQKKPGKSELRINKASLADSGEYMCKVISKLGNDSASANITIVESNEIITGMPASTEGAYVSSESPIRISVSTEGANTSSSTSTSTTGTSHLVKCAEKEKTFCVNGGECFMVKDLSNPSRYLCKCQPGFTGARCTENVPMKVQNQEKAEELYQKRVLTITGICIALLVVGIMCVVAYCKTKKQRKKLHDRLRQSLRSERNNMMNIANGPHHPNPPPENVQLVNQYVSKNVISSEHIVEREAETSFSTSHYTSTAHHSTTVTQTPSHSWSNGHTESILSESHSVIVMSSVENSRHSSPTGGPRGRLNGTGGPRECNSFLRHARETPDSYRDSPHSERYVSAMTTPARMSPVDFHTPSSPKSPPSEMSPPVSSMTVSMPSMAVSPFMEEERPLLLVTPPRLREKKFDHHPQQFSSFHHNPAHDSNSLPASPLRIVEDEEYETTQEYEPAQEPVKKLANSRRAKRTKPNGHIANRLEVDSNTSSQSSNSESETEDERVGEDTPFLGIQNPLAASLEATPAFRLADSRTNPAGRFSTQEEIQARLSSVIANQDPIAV

[7] = tested on: Neuregulin-1 EGF-like domain; assay: small molecules binding NRG1 EGF domain – biochemical, small-molecule microarray, 635 nm fluorescence, primary screen (AID 1081); settings: higher = more signal;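 further: binding of the protein to compounds printed on small-molecule microarray slides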
[8] = FRG1 expression reporter modulators in myotubes – cell-based, C2C12 myotubes, firefly/Renilla luciferase, luminescence, FRG1 inhibition for FSHD, primary screen (AID 1084); settings: FRG1 promoter luciferase, higher = more signal, called active from +8 up or from −8 down
[9] = small molecules captured by biotinylated probe aFST – biochemical, small-molecule microarray, fluorescence 635/667, stem cell growth factor project, primary screen (AID 1086); settings: higher = more signal;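 further: score merges 667 nm fluorescence with signal-to-noise of each printed compound spot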
[10] = binders of probe aHhip on microarray, primary screen, stem cell growth factor project, biochemical, small-molecule microarray, fluorescence 635/667 (AID 1087); settings: higher = more signal;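 further: score merges spot fluorescence at 667nm with spot signal to noise ratio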
[11] = tested on: PRMT1 (protein arginine N-methyltransferase 1); assay: small molecules binding arginine methyltransferase PRMT1 – biochemical, small-molecule microarray, 635 nm fluorescence, primary screen (AID 1088); settings: higher = more signal;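 further: binding of Prmt1 protein to compounds spotted on small-molecule microarray slides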
[12] = growth effects on S. cerevisiae YJM789 – YJM789 clinical isolate, OD600, 24 h, basal, primary screen (AID 1089); settings: higher = more signal, called active from +8 up or from −8 down;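 further: growth of clinical yeast isolate S. cerevisiae YJM 789 seeded 1000 cells per well; test concentration not given here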
[13] = S. pombe growth modifiers, basal conditions – strain 972, OD600, 24 h, no modulator, primary screen (AID 1090);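 further: basal condition with compound alone and no growth modifier present; test concentration not given here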; settings: S. pombe 972 growth, higher = more signal, called active from +8 up or from −8 down
[14] = budding yeast growth modifiers under rapamycin – strain BY4716, OD600, 96 h, primary screen (AID 1091); further: test concentration not given here; settings: S. cerevisiae BY4716 + rapamycin, higher = more signal, called active from +8 up or from −8 down
[15] = biological target: Torsin-1A-interacting protein 2 (Homo sapiens) (UniProt Q8NFQ8); assay: small molecules binding lysate-expressed LULL1 – cell lysate, human LULL1 lysate, 635/667 nm fluorescence, primary screen (AID 1092); settings: small-molecule microarray, hLULL1 lysate binding, 635 nm fluorescence; higher = more signal;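 further: probe is lysate of COS7 cells overexpressing human LULL1; score merges per-feature 667 nm fluorescence with signal-to-noise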
Torsin-1A-interacting protein 2 (Homo sapiens), sequence (Q8NFQ8 whole entry, looked up): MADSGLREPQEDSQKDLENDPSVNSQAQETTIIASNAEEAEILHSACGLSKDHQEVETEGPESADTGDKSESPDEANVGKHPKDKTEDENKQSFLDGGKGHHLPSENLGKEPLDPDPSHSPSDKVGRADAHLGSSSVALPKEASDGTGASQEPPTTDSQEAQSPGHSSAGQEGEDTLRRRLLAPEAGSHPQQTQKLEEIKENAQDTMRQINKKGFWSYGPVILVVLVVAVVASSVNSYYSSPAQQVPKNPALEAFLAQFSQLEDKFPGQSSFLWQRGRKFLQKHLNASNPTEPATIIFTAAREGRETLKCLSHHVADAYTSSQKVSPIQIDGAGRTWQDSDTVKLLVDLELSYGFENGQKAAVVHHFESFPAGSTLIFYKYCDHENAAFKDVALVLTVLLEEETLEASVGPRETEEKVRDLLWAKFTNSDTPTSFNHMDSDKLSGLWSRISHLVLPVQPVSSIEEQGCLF

[16] = optical density change of DRC41 E. coli – strain DRC41, OD650, 24 h, E. coli filamentation project, primary screen (AID 1093);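 further: MC1000 strain lacking acrAB efflux and sulA so SOS filamentation is blocked; test concentration not given here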; settings: E. coli DRC41 growth, higher = more signal, called active from +8 up or from −8 down
[17] = probe aLefty2 binding to arrayed compounds – biochemical, biotinylated probe, 635/667 nm fluorescence, primary screen (AID 1094); settings: small-molecule microarray, higher = more signal;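 further: score merges spot fluorescence near 667 nm with spot signal-to-noise ratio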
[18] = tested on: Noggin (protein binding on small-molecule microarray); assay: small molecules binding Noggin protein – biochemical, 635/667 nm fluorescence, primary screen (AID 1095); settings: 635 nm fluorescence, higher = more signal;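 further: score merges 667 nm feature fluorescence with signal to noise over triplicate slides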
[19] = biological target: Neurogenic locus notch homolog protein 3 (Homo sapiens) (UniProt Q9UM47); assay: small molecules binding NOTCH3 protein – biochemical, 635/667 nm fluorescence, primary screen (AID 1096); settings: small-molecule microarray, 635 nm fluorescence, higher = more signal
[20] = probe aEGFR binding to arrayed compounds – biochemical, biotinylated probe, 635/667 nm fluorescence, primary screen (AID 1097); settings: small-molecule microarray, higher = more signal;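 further: probe is a biotinylated anti-EGFR antibody binding compounds printed on slides; score combines fluorescence near 667 nm and signal to noise of each spot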

| Compound | composite z-score [1] | composite z-score [2] | composite z-score [3] | composite z-score [4] | composite z-score [5] | composite z-score [6] | composite z-score [7] | z-score [8] | composite z-score [9] | composite z-score [10] | composite z-score [11] | z-score [12] | z-score [13] | z-score [14] | composite z-score [15] | z-score [16] | composite z-score [17] | composite z-score [18] | composite z-score [19] | composite z-score [20] |
| --- | --- | --- | --- | --- | --- | --- | --- | --- | --- | --- | --- | --- | --- | --- | --- | --- | --- | --- | --- | --- |
| CCOC(=O)[C@H](Cc1ccccc1)NC(=O)CCC1CC(OC(=O)NCc2ccc3c(c2)OCO3)CC2(CCCC(COC(=O)NCCOC)O2)O1 (stereo not given in full) | -0.444 | 1.85 | -0.0533 | 0.688 | 0.994 | 0.63 | 0.773 | 1.75 (inactive) | 0.412 | 0.524 | 1.56 | -0.439 (inactive) | -0.25 (inactive) | -0.364 (inactive) | 2.34 | -0.141 (inactive) | -0.166 | 0.884 | 1.05 | 0.0059 |
| CCOC(=O)[C@H](CC(C)C)NC(=O)CCC1CC(OC(=O)NCc2ccc3c(c2)OCO3)CC2(CCCC(COC(=O)NCCC(C)C)O2)O1 (stereo not given in full) | -0.495 | -0.146 | -0.119 | 0.01 | -0.195 | 0.169 | 0.312 | 1.38 (inactive) | -0.11 | -0.291 | 0.145 | 0.138 (inactive) | 0.991 (inactive) | -0.511 (inactive) | -0.222 | 0.796 (inactive) | -0.193 | 0.482 | 0.24 | -0.0828 |
| COCCNC(=O)OCC1CCCC2(CC(OC(=O)NCc3cccc4ccccc34)CC(CCC(=O)N[C@@H](C)C(=O)OC)O2)O1 (stereo not given in full) | -0.486 | 0.0192 | -0.0692 | 0.662 | 0.668 | 0.737 | 1.03 | -1.43 (inactive) | 0.311 | -0.0994 | 1.55 | 1.48 (inactive) | 1.4 (inactive) | 2.67 (inactive) | 1.29 | 0.22 (inactive) | -0.145 | 1.18 | 1.05 | -0.0978 |
| O=C1[C@H]2[C@H]3[C@H](O)[C@H](O)CC(=NO[C@@H]4O[C@H](CO)[C@@H](O)[C@H](O)[C@H]4O)[C@@H]3CC[C@H]2C(=O)N1C[C@@H]1CCCO1 | -0.603 | -0.038 | -0.0908 | 0.529 | 1.06 | -0.0236 | 0.298 | 0.746 (inactive) | 0.254 | 0.0505 | 1.08 | 0.57 (inactive) | -0.0413 (inactive) | -0.0603 (inactive) | 1.21 | 0.415 (inactive) | -0.0683 | -0.287 | 0.979 | 0.0934 |
| CCN1C(=O)[C@H]2[C@H]3[C@H](O)[C@H](O)CC(=NOC(C)CN4CCCc5nc(C)c(C)cc54)[C@@H]3CC[C@H]2C1=O (stereo not given in full) | -0.342 | 0.564 | -0.0468 | 0.49 | 0.724 | -0.0318 | 0.963 | -0.266 (inactive) | 0.372 | 0.0596 | 1.46 | -0.0428 (inactive) | 1.19 (inactive) | 0.385 (inactive) | 0.404 | 1.32 (inactive) | 0.0416 | 1.16 | 0.597 | 0.012 |
| CCOC(=O)CCN1C(=O)[C@H]2[C@H]3[C@H](O)[C@H](O)CC(=NOCC(C)C)[C@@H]3CC[C@H]2C1=O | -0.784 | 1.88 | -0.234 | -1.05 | -0.567 | -0.849 | 0.296 | -0.398 (inactive) | -0.595 | -0.0994 | 0.868 | -0.535 (inactive) | -0.219 (inactive) | -0.629 (inactive) | -0.953 | -0.127 (inactive) | -0.0956 | 1.39 | -0.321 | 0.163 |
| CO[C@@H](C1CCCCC1)[C@@H](C)[C@H](OCc1cccc(Br)c1)[C@@H](C)CO | -0.284 | -0.0003 | -0.0909 | 0.179 | -0.0552 | -0.194 | -0.511 | 2.57 (inactive) | 0.306 | -0.0173 | 0.0812 | -0.407 (inactive) | -16.4 (active) | -1.11 (inactive) | 0.366 | 0.114 (inactive) | -0.181 | 0.307 | 0.322 | -0.0549 |
| CCOC(=O)[C@H](Cc1ccccc1)NC(=O)CCC1CC(OC(=O)NCc2cccc3ccccc23)CC2(CCCC(COC(=O)NCCOc3ccccc3)O2)O1 (stereo not given in full) | -0.591 | 0.618 | -0.105 | 0.133 | 0.863 | 0.972 | 0.898 | 0.688 (inactive) | 0.214 | 0.204 | 1.57 | -0.851 (inactive) | -0.421 (inactive) | -0.792 (inactive) | 3.18 | -0.325 (inactive) | -0.122 | 0.734 | 1.12 | -0.0828 |
| C[C@@H](c1ccccc1)N1C(=O)[C@H]2[C@H]3[C@H](O)[C@H](O)CC(=NNC(=O)OCc4ccccc4)[C@@H]3CC[C@H]2C1=O | -0.909 | 2.62 | -0.203 | -0.261 | -0.155 | -0.536 | 1.22 | -0.491 (inactive) | 0.0473 | 0.161 | 1.57 | -0.291 (inactive) | 0.452 (inactive) | 5.24 (inactive) | 0.0265 | 0.482 (inactive) | -0.19 | 1.89 | -0.11 | -0.508 |
| CC(=O)OC[C@H]1O[C@H](CC=NOC[C@@H](O)[C@H]2O[C@@H]3OC(C)(C)O[C@@H]3[C@H]2O)C=C[C@@H]1OC(C)=O | -0.373 | -0.487 | 0.138 | 0.416 | 1.04 | 0.758 | 1.13 | -0.008 (inactive) | 0.265 | -0.0844 | 0.739 | 0.561 (inactive) | 1.09 (inactive) | 0.541 (inactive) | 2.25 | 0.72 (inactive) | -0.0708 | 0.441 | 0.492 | -0.0035 |
